The values below come from PubChem BioAssay (NCI).

SMILES strings stand for the structures. About 79,000 compounds went through this panel and 15% of them were active in at least one assay; those are over-represented in the sample as a whole. A number with no mark means an inactive call. The source made the active and inactive calls. Cut-off read from the data, not from the text of the source: active = growth inhibition above about 70%; inactive = the rest.

The assay is described as follows: NCI Yeast Anticancer Drug Screen. Data for the rad50 strain (AID 155).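 Note: 0% = growth of vehicle-only cultures of the same strain.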 The following applies: S. cerevisiae rad50 strain growth inhibition; at 5.0 µM (retest, dose inferred, filed as 0.5); active compounds read high. An outline of the steps:
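Growth of the mutant yeast was measured after compound exposure and referenced to vehicle-treated cultures.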
As for `CNS(=O)(=O)c1ccccc1C=C(c1ccccc1)c1ccccc1`, the growth inhibition was 2%.
In the case of `CC(C)c1cc(C(C)C)c(Cl)c(Cl)c1O` (tested in a mixture with another compound) it was 1%.
In the case of `Nc1cccc2cccnc12` it was 31%.
The value for `C[n+]1c(/C=C/c2ccc(N3CCCC3)cc2)sc2ccccc21` was 76% (active); that for `Nc1cn(C2OC(CC(c3ccccc3)(c3ccccc3)c3ccccc3)C(O)C2O)c(=O)[nH]c1=O` (centres undefined) was 99% (active).
On to `c1ccc(Cn2nnc(-c3ccccc3)c2-c2ccccc2)cc1`, for which the growth inhibition was -2%.
Regarding `CCCCCC(CCCCC)OC(=O)CCN(CCCCC)CCCCC`, the growth inhibition is 2%.
In the case of `C=CCC1(OC(C)=O)CC2C(=O)C(=O)C(C1)N2OC(=O)c1ccccc1` (centres undefined) it was 20%.
The value for `C=CS(=O)(=O)c1ccc([N+](=O)[O-])cc1` was -29%; that for `Cc1ccc(S(=O)(=O)Oc2ccc(C(C)(C)C)cc2Cl)cc1` was -8%.
As to `O=C(CCl)N1CCN(C(c2ccccc2)c2ccccc2)CC1`, the growth inhibition is 6%.
In the case of `Oc1ccc2ccccc2c1.[Cu+2]`, the growth inhibition was 1%.
For `NS(=O)(=O)c1ccc(NC(=O)Cc2nc3ccccc3s2)cc1`, the growth inhibition was 36%.
The value for `O=C(COc1ccc(Cl)cc1)OCCO` was 0%; that for `NC(=Nc1ccccc1)SCc1ccc([N+](=O)[O-])cc1` was 47%.
`N[C@@H]1CCCC[C@@H]1N.O=C([O-])CN(CP(=O)([O-])[O-])CP(=O)([O-])[O-].[Pt+2]`: the growth inhibition is -1%.
In the case of `C/C=C(\C)CC/C=C/CO[Si](C)(C)C(C)(C)C` it was -19%; in that of `CCOC(=O)c1cnc2cc3cccccc3n2c1=O`, 4%; in that of `C(=N\NC1=NCCN1)/c1ccc(-c2cn3cc(/C=N/NC4=NCCN4)ccc3n2)cc1`, 99% (active).
For the molecule `CC(CN(C)C)C(/C=C/c1ccc(F)cc1)=N\Nc1ccccc1` (centres undefined), the growth inhibition is -8%.
As for `O=C1C(Sc2ccc3ccccc3c2)=C(Sc2ccc3ccccc3c2)C(=O)c2ccccc21`, the growth inhibition is 34%.
In the case of `CC(O)c1cccnc1` (centres undefined) it was 11%; in that of `Cc1cccc2nc3nc(Cl)c(Cl)nc3n12`, 4%; in that of `CSc1cc2c(cc1N)Cc1cc(F)ccc1-2`, 4%.
In the case of `CC(C)C1=CC23CCC4C(C)(C(=O)O)CCCC4(C)C2CC1c1c(O)ccc(O)c13` (centres undefined) it was 30%; in that of `C=CCNC(=S)N/N=C(\CCC)c1ccccn1`, 98% (active).
In the case of `C#CC(C)(C)OC(C)=O` it was -2%; in that of `Cc1cc(N2C(=O)CSC2=S)c([N+](=O)[O-])cc1C`, 23%; in that of `Cc1[nH]c(=O)[nH]c(=O)c1CN(C)Cc1cc(Cl)cc(Cl)c1O`, -4%.
Turning to `CCCCC(CC)C(O)C(=O)O` (centres undefined), the growth inhibition was 2%.
In the case of `CCOCCOc1ccc(OCCOCC)cc1` it was -8%; in that of `O=C(O)c1ccc(C(=O)c2ccccc2C(=O)O)cc1`, -3%; in that of `CCCCCCCCCCCCCCNC(=O)CCC(NC(=O)c1ccc(N(C)Cc2cnc3nc(N)nc(N)c3n2)cc1)C(=O)NCCCCCCCCCCCCCC` (centres undefined), 28%.
The value for `C=C1C(=O)C23OC2C1CCC(=O)C1(C)CC[C@H](OC(C)=O)C(C)(C)[C@H]1CC3O` (some centres undefined) was 86% (active); that for `CCCCCCCCCCC(NC(C)=O)(C(=O)OCC)C(=O)OCC` was -9%.
The value for `ClC(Cl)(Cl)/C=C/c1cnc2ccccc2n1` was 2%; that for `CCc1nc(N)nc(N)c1-c1ccc(N(C)Cc2ccccc2)c([N+](=O)[O-])c1` was 10%.
Consider `O=C(COC(=O)C(c1ccccc1)c1ccccc1)c1ccc(Br)cc1`, for which the growth inhibition is -2%.
Take `OCCN1COc2cc3c(cc2C1)OCN(CCO)C3`: the growth inhibition is 1%.
